Source: PubChem BioAssay
An excerpt weighted towards active compounds, which were near 1.7% of everything screened.
KCNH2 WT inh – inhibitors of human wildtype KCNH2 potassium channel | U2OS, BacMam KCNH2, thallium flux FluxOr; active compounds read low | activity change, % at 1.84 µM | 0.37% of 340,000 active | AID 720551;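 active = maximum activity change below -70%; inconclusive = maximum activity change between -70% and -50%; inactive = maximum activity change above -50%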
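U2OS cells were transduced with wild-type KCNH2 virus (2.03 x 10^8 / mL) for 4 h at room temperature, then cultured overnight at 37 C. Thallium flux was read with FluxOr dye. Rate constants were normalized to DMSO controls.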
Giardia kill – kills Giardia lamblia. 0.15% of 340,000 active. activity change, % at 7.66 µM, hits read low. Giardia lamblia trophozoite viability; in the data active = activity change below about -80%; inconclusive = between about -30% and that limit;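 note: parasites exposed to compound for two days anaerobically before the ATP read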
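Media and compound were dispensed first, then trophozoites at 100 cells/well; plates sat 48 hrs at 37 deg C without oxygen before ATP luminescence reagent was added and read after 15-30 min at room temperature.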
USP1 inh – USP1/UAF1 (human) deubiquitinase inhibition; Potency, µM (top dose mostly 57.1 µM), inactives show top-dose activity change, negative = inhibition, most hits filed as inhibitors; 0.23% of 390,000 active; O94782; AID 743255; recombinant USP1/UAF1, Ub-Rhodamine cleavage fluorescence; active = well fitted inhibition curve with a large enough effect; inconclusive = small, poorly fitted or top-dose-only effect; inactive = no such curve, though single readings can be large or run the other way; note: potency is the fitted concentration of half-maximal effect; nearly all actives have a fitted effect of over 60% in size
Target sequence (O94782 whole entry, looked up): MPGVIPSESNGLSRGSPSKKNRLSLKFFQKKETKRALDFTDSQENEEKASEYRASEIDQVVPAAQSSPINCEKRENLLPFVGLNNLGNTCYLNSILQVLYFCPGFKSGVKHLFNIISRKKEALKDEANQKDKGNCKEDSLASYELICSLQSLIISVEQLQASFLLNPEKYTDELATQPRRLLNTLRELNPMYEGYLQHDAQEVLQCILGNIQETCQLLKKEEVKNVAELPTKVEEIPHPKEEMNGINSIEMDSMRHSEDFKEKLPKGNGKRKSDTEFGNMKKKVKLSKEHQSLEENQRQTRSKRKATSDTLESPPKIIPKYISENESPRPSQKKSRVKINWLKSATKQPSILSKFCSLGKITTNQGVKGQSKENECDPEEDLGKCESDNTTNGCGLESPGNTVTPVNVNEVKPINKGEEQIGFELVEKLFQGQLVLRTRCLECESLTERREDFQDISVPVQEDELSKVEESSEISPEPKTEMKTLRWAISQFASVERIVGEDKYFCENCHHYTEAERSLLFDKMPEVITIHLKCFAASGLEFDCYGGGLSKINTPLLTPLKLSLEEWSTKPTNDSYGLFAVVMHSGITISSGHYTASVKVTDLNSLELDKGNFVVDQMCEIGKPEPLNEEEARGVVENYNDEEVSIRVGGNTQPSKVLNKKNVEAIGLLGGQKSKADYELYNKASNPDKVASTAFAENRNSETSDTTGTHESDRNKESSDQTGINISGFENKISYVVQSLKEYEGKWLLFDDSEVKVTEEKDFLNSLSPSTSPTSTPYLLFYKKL
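USP1/UAF1 complex at 1 nM was preincubated with compound for 15 min at room temperature, then Ub-Rho substrate (150nM final) was added. Fluorescence (480/540 nm) was read kinetically, 6 reads every 60 seconds.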
Coupling enz – coupling enzyme interference in Giardia aldolase counter-screen; coupling enzyme system counterscreen, AmpLite Red fluorescence; activity change, negative = inhibition, % at 58.2 µM, hits read low; 0.67% of 290,000 active; in the data active = activity change below about -30%
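Coupling enzymes only (glyceraldehyde-3-phosphate) + compound, at 57.5 uM final, 10 min RT; add substrate/coupling/AmpLite Red mix, 20 min RT; fluorescence ex 525/em 598 nm. Actives flag coupling-system interference.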
KCNH2 3.1 inh – inhibitors of human KCNH2 3.1 potassium channel isoform | activity change, % (tested at about 1.8 µM) | U2OS KCNH2 3.1, thallium flux FluxOr; active compounds read low | 0.95% of 340,000 active;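 active = maximum activity change below -70%; inconclusive = maximum activity change from -70% to -50%; inactive = maximum activity change above -50%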;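 note: thallium influx rate constant from kinetic fluorescence after stimulation buffer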
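Thallium flux via FluxOr fluorescence (Red40 quencher, 45 min loading) in U2OS cells virally expressing the KCNH2 3.1 isoform (1.77 x 10^8 /mL virus, overnight at 37 C). Rate constants from 2-min kinetic reads post-stimulation, normalised to positive and negative controls.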
Starred values were filed as active, the others as inactive; ? = inconclusive; / = no result given. % is set by controls: 0 for no effect and ±100 for the full control effect.

SMILES	KCNH2 WT inh	Giardia kill	USP1 inh	Coupling enz	KCNH2 3.1 inh
COc1cccc(OC)c1C1=Nn2c(nnc2-c2ccccc2C)SC1	/	/	/	0	/
COc1ccc2cc(C#N)c(=O)oc2c1	/	/	/	-2	/
COC(=O)c1nn(-c2ccc3c(c2)CCN3C(C)=O)cc1O	-8	-87*	0%	/	19
CC(=O)c1ccc(OCc2cc(C(=O)N(C)CC3COc4ccccc4O3)no2)cc1 (configuration not stated)	2	/	-27%	/	-5
COc1ccc(OCC(O)Cn2ccnc2C)cc1 (configuration not stated)	13	-4	-6%	1	6
Cc1cc(C)cc(NC(=O)CNC(c2ccccc2)c2ccccc2)c1	-70*	13	-9%	-6	-7
CCOC(=O)C1(CCOc2ccccc2)CCN(Cc2cccc(OC)c2)CC1	-96*	-3	-12%	/	-116*
COc1ccccc1O	-9	4	-20%	0	7
Cc1cccc(-n2c(=O)c3c4c(sc3n3c(C)nnc23)CCCC4)c1	/	/	-3%	/	/
O=C(Nc1ccc2c(c1)OCO2)N1CCCc2ccccc21	-6	-7	-6%	0	-18
C/C(Cn1nnc([N+](=O)[O-])n1)=N\NC(=O)c1ccncc1	-1	-11	-8%	-40*	5
CC(C)c1ccc(S(=O)(=O)Nc2ccc3oc4c(c3c2)C(=O)CC(C)(C)C4)cc1	/	/	-6%	/	/
CCOc1ccc(NC(=O)C2CSC(c3ccncc3)=N2)cc1 (configuration not stated)	-120*	-11	-11%	0	-173*
O=C(CSc1nc2ccccc2c(=O)n1-c1ccc(F)cc1F)NC1CCS(=O)(=O)C1 (configuration not stated)	-14	/	-15%	/	2
CC(OC(=O)c1nc(-c2ccccc2)n(-c2ccccc2)n1)C(=O)Nc1cc(Cl)cc(Cl)c1 (configuration not stated)	-142*	6	-8%	-2	-44
O=C(CCCOc1ccc(Cl)cc1Cl)N/N=C/c1ccccc1	-3	7	-12%	-48*	14
N#Cc1cccc(S(=O)(=O)N2CCN(S(=O)(=O)c3ccc4c(c3)OCCO4)CC2)c1	/	6	/	/	/
c1ccc(N2CCN(c3ccc4nncn4n3)CC2)nc1	19	-4	-14%	2	-184*
COc1cc(OC)c(C2CC(=O)N3CN(c4ccccc4)CSC3=C2C#N)cc1OC (configuration not stated)	4	-12	-20%	-24	8
CC(=O)Nc1cc(O)c2nonc2c1O	/	-3	/	/	/
C=CCn1cc(/C=C/c2cc[n+](C)cc2)c2ccccc21	-18	15	32µM*	-20	21
CN(C)[C@H]1C(=O)C(C(=O)NCN2CCCC2)=C(O)[C@]2(O)C(=O)C3=C(O)c4c(O)cccc4[C@@](C)(O)[C@H]3C[C@@H]12	/	/	/	-36*	/
Cn1cccc1CN1CCC[C@]2(N[C@H](c3ccccc3)[C@@H]3C(=O)N(Cc4ccccc4)C(=O)[C@@H]32)C1=O	0	/	-17%	/	-4
COc1ccc(Nc2cc(C(=O)NCCCN3CCOCC3)c3ccccc3n2)cc1	0	-2	-30%	/	-7
CCN(c1ccccc1)S(=O)(=O)c1ccc(Cl)c(NC(=O)COC(=O)c2cc(O)c3ccccc3c2O)c1	/	/	/	-31*	/
SMILES	KCNH2 WT inh	Giardia kill	USP1 inh	Coupling enz	KCNH2 3.1 inh
Cn1c(/N=C/c2c(O)ccc3ccccc23)nc2ccccc21	3	-6	?	-79*	-2
Cc1nnc(N(Cc2ccccc2)C(=O)c2cnccn2)s1	15	-8	1%	3	0
Cc1oc2c(c1C(=O)Nc1ccc(OC(F)(F)F)cc1)C1=NCCN1C=N2	/	/	5%	/	/
CCn1c(SCC(=O)Nc2ccc3c(c2)OCCO3)nnc1-c1cccs1	-1	4	-7%	-10	-81*
Cc1ccc(-n2c(Cc3ccccc3)nnc2SCC(=O)NNC(=O)Cc2ccccc2)cc1	0	-5	-4%	12	-80*
Cc1ccc(C(=O)NC(=S)N2CCN(c3ccc([N+](=O)[O-])cc3)CC2)cc1	-30	-14	-17%	0	-47
CCN(CC)c1ccc2c(-c3ccc(S(=O)(=O)O)cc3S(=O)(=O)[O-])c3ccc(=[N+](CC)CC)cc-3oc2c1	3	5	32µM*	85	-9
CCNC(=S)Nc1cccc(S(=O)(=O)Nc2ccccc2OC)c1	3	2	-13%	2	-85*
Cc1ccccc1C(=O)Nc1nnc2n1CCS2	/	/	-19%	/	/
COc1ccc(-n2nc3c(c2NC(=O)c2c(F)cccc2Cl)CS(=O)C3)cc1 (configuration not stated)	-4	?	-8%	3	-78*
Nc1ccc2nn(-c3ccccc3)nc2c1	-3	-17	?	-5	-3
CC(C)CC(NC(=O)OC(C)(C)C)c1cn([C@@H](CCCCNC(=O)OC(C)(C)C)C(=O)N2CCN(C(=O)OC(C)(C)C)CC2)nn1 (some centres not stated)	-2	-6	?	-4	0
Cc1ccc2cc(C(=O)O)c(C)nc2c1	5	5	-17%	/	-88*
O=C(NC1CCCCC1)c1cccc2c1C(=O)c1ccc(-c3ccc(OC(F)(F)F)cc3)cc1S2(=O)=O	-9	-11	-5%	/	-129*
CCCCOc1ccc(-c2nn(-c3ccccc3)cc2C2NC(=O)NC(C)=C2C(=O)OCC)cc1 (configuration not stated)	/	/	-29%	/	/
Cc1ccc(-n2c3nc(=O)[nH]c(=O)c-3cc3c(C)nn(-c4ccccc4)c32)c(C)c1	-151*	5	-10%	2	-149*
COc1ccc(/C=N\NC(=O)c2cc(O)c(O)c(O)c2)cc1CN1CCN(c2ccc(F)cc2)CC1	-6	24	-4%	-6	-13
COc1ccc(N2CCN(CCC(O)c3ccc4ccccc4c3)CC2)cc1 (configuration not stated)	?	0	-8%	0	-103*
CC(=O)O[C@@H]1C(CO[Si](C)(C)C(C)(C)C)=C(Br)C(=O)[C@@H]2O[C@]12C	/	/	/	0	/
CCOC(=O)c1oc2ccccc2c1COC(=O)CNC(=O)c1cccc(C)c1	-1	-13	-8%	/	-80*
COc1ccc(CNC(N)=O)cc1	3	-8	-11%	/	8
COc1cccc(CNC(=O)c2nn(-c3ccc(C)cc3)c(=O)c3c2c2ccccc2n3C)c1	/	/	-10%	/	/
O=C(Nc1ncc([N+](=O)[O-])s1)c1cccs1	4	-87*	-28%	-6	-7
COc1ccc(-n2nc3ccc(NC(=O)c4cccc(OCCC(C)C)c4)cc3n2)cc1	/	/	-4%	/	/
CSc1ccc(N2CCN(CCCNC(=O)Nc3ccccc3F)CC2)cc1	38	-12	-11%	-1	-78*
O=C(c1ccc2c(c1)N(Cc1ccccc1F)C(=O)c1ccccc1S2(=O)=O)N1CCC(Cc2ccccc2)CC1	/	/	-14%	/	/
O=C(NN=C1CCCC1)c1ccc([N+](=O)[O-])cc1	-222*	-5	-25%	1	0
